Structures are written as SMILES. About 1,600 (39%) of roughly 4,100 compounds were called active. Inconclusive results (about 25%) are left out. Some of the results follow. Unmarked numbers belong to inactive results. Calls come from the whole dose curve; as a rule, active = well fitted inhibition curve with a large enough effect; inconclusive = small, poorly fitted or top-dose-only effect; inactive = no such curve, though single readings can be large or run the other way.
% is set by controls: 0 for no effect and ±100 for the full control effect; potency is the fitted concentration of half-maximal effect.

The test is described as follows: qHTS Validation assay for Inhibitors of Plasmodium falciparum Dd2 growth in vitro. Note: nearly all actives have a fitted effect of over 70% in size. To be noted: P. falciparum Dd2 in RBCs, SYBR Green growth, 72 h; series mostly up to 28.7 µM; activity change, negative = inhibition: at the top concentration. The method, boiled down: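 P. falciparum Dd2-infected red blood cells (2.5% hematocrit, 0.3% parasitemia) grown 72 h at 37 °C under 5% O2 with compounds in a titration, 29 uM to 0.5 nM final. Growth read as SYBR Green-1 fluorescence after ~16 h lysis; artesunate 300 nM as positive control.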
On to `COc1cc2c(cc1OC)C(COc1ccc3c(C)cc(=O)oc3c1)N(C(=O)c1ccccc1C)CC2` (centres undefined), for which the Potency was 15 µM (active).
For `Cc1cc(C)n(CC(=O)N[C@@H]2CN(Cc3cccnc3)C[C@H]2CN(C)C)n1`, the “activity change, negative = inhibition” value is 8.7%.
Same read-out and setting: next, `O=C(O)Cn1c(-c2ccccn2)nc2ccccc21`: 41%; `CCOC(=O)c1c(C)c(-c2ccccc2)n(CC(=O)NC2CCCCCC2)c1C`: -7.27%.
On the same count and under the same terms, next, `NCCn1cc(C(=O)N2CCCC(c3[nH]ncc3Cc3ccccc3)C2)nn1` (centres undefined): 35.2%.
In the case of `CN(C)C[C@@H]1CN(C)C[C@H]1NS(=O)(=O)c1ccc(Br)cc1`, the Potency is 13.3 µM (active).
For the compound `CN(C)c1ccc(NC(=O)Oc2ccccc2)cc1`, the “activity change, negative = inhibition” value is 11.4%.
As for `COc1cc(Cl)ccc1C(=O)N1CC[C@@](C)(O)[C@@H](O)C1`, the “activity change, negative = inhibition” value was 43%.
Still for that read-out and setting: in the case of `Cc1ccc(S(=O)(=O)N2CC3CCCC2C3)cc1` (centres undefined) it was -6.85%.
As for `CCCN(CC1CCOC1)C(=O)c1ccc(F)c(Cl)c1` (centres undefined), the “activity change, negative = inhibition” value was 4.66%.
The same measure, in the same setting: in the case of `N#Cc1ccccc1CN1CCC([C@@H]2CNC[C@H]2CO)CC1` it was 24.7%.
`COc1ccc(O)c(C(=O)c2cnc3c(c2)c(-c2ccc(F)cc2)c(C#N)c(=O)n3C)c1`: the Potency is 5.96 µM (active).
As for `CC1=C[C@@H](CNS(C)(=O)=O)[C@H](C(C)C)C[C@H]1Cc1nnc(-c2ccccc2F)o1`, the “activity change, negative = inhibition” value is 18.4% [at 43.1 µM].
With `CCN1CCN(Cc2ccc(NC(=O)c3cc(NC(=O)c4nccnc4N)cc(OC)c3)cc2C(F)(F)F)CC1`, the Potency was 4.73 µM (active).
Still for that read-out and setting: in the case of `O=C1CC(c2ccccc2)N(C(=O)CNC(=O)c2[nH]nc3c2CCc2ccccc2-3)CCCCCCN1` (centres undefined) it was 2.99 µM (active); in that of `Cn1cnc2ccc(-c3cccc(O)c3)nc2c1=O`, 6.11 µM (active).
For `COc1cc(NC(=O)Cn2c(N(C)Cc3ccccc3)nc(C)cc2=O)cc(OC)c1`, the “activity change, negative = inhibition” value was -19.9%.
For `COc1cc(O)c(C(CCN2CCN(c3ccccc3)CC2)c2ccc3c(c2)OCO3)c(OC)c1` (centres undefined), the Potency is 0.842 µM (active).
In the case of `O=C1CC2(CCN([S+](=O)([O-])c3cccc(C(F)(F)F)c3)CC2)Oc2ccccc2N1c1ccccc1`, the Potency was 6.68 µM (active).
The same measure, in the same setting: in the case of `COc1ccccc1N1CCN([C@H]2[C@@H]3OC[C@@H](O3)[C@@H](NCc3ccc(-c4ccccc4)cc3)[C@@H]2O)CC1` it was 15 µM (active); in that of `CCn1ncc(CN2CCCC23CCN(c2cc(C)nc4ccccc24)CC3)c1C`, 5.31 µM (active).
For `O=C(N/N=C/c1ccccn1)c1cccs1`, the “activity change, negative = inhibition” value is 46.3%.
The same measure, in the same setting: next, `Cc1ccc([S+](=O)([O-])NC2CCCN(c3nc4ncccc4o3)C2)cc1` (centres undefined): 0%.
In the case of `CC1=NS(=O)(=O)N(Cc2ccc(F)c(F)c2)C=C1C(=O)O`, the “activity change, negative = inhibition” value is 15.4%.
The same measure, in the same setting: next, `CCc1ccc(CN(C(=O)c2nc(SC)ncc2Cl)C2CCS(=O)(=O)C2)cc1` (centres undefined): -8.57%; `CCN(CC)CCNC(=O)c1ccc(NC(=O)c2cc(-c3ccncc3)nc3ccccc23)cc1`: -24.5%.
`Cc1ccc(NC(=O)N(Cc2ccc3c(c2)OCO3)Cc2cc3cc4c(cc3[nH]c2=O)OCCO4)cc1`: the Potency was 6.68 µM (active).
Turning to `Cc1cc2nn(-c3ccc(F)cc3)nc2cc1N`, the “activity change, negative = inhibition” value is 2.12%.
The same measure, in the same setting: in the case of `COC(=O)c1c(NC(=O)/C(C#N)=C/c2ccccc2)sc2c1C(C(=O)OC)CC2` (centres undefined) it was -16.9%.
For `Cn1nnnc1SCCCNCc1cccc(OCc2ccccc2)c1`, the Potency was 9.44 µM (active).
Same read-out and setting: in the case of `CCOC(=O)c1ccc(NC2=CC(c3ccc(O)c(OCC)c3)N(c3ccc(C(=O)OCC)cc3)C2=O)cc1` (centres undefined) it was 3.35 µM (active).
In the case of `O=C(NCc1ccco1)C1CN(S(=O)(=O)c2ccccc2)CC12CCCCC2` (centres undefined), the “activity change, negative = inhibition” value is 4.27%.
Regarding `O=C(N[C@H]1CCOC[C@H]1C1CCOCC1)c1ccccc1-c1ccccc1`, the “activity change, negative = inhibition” value was 46.3%.
Same read-out and setting: in the case of `Cc1nonc1CC(=O)N1CCCC(CNS(=O)(=O)c2cccs2)C1` (centres undefined) it was 47.9%.
Still for that read-out and setting: next, `CN(C)c1ccc(C(=O)NCc2nnc3cc(-c4nc(C5CC5)no4)ccn23)cc1`: 8.1%.
For `Oc1ccccc1CN[C@H]1[C@H](O)[C@@H](N2CCC(Cc3ccccc3)CC2)[C@@H]2OC[C@H]1O2`, the Potency is 3.44 µM (active).
With `CCN1CCN(c2cc(C)c3cc(NC(=O)/C=C/c4ccc(OCCC(C)C)cc4)ccc3n2)CC1`, the Potency was 2.11 µM (active).
Same read-out and setting: next, `COc1ccc(N2CCN(Cc3cc4c(cc3O)CCC4)CC2)cc1`: 16.8 µM (active).
`Cc1ccc(NC(=O)Cn2cccc2-c2nc(-c3ccccc3)no2)c(C)c1`: the “activity change, negative = inhibition” value is 17.6%.
Still for that read-out and setting: next, `CN(CC1CCOCC1)S(=O)(=O)c1ccc(F)c(Cl)c1`: 28.6%.
On to `c1cc(-c2noc([C@@H]3Cc4nc[nH]c4CN3CC3CCCCC3)n2)ccn1`, for which the Potency is 21.7 µM (active).
The same measure, in the same setting: in the case of `Cc1nc2c(c(-c3ccc(O)cc3)n1)CN(Cc1ccc(C(F)(F)F)cc1)CCC2` it was 4.22 µM (active).
As to `Cc1ccc2nc(-c3ccc(O)c(O)c3)cn2c1`, the Potency was 13.3 µM (active).
On the same count and under the same terms, next, `CCCc1c(C)[nH]c2ccccc2c1=O`: 7.5 µM (active); `COc1ccc(-c2nnc(C[C@@H]3C[C@@H](C(C)C)[C@H](CN4CCC(O)CC4)C=C3C)o2)cc1`: 9.44 µM (active).
Turning to `O=C(c1ccccc1-c1ncc[nH]1)N1CC[C@@H](c2ccc3c(c2)OCO3)[C@H](O)C1`, the “activity change, negative = inhibition” value is 12.5%.
Take `CCN1c2cc(C(=O)Nc3cc(C)cc(C)c3)ccc2C(=O)N2CCCC21` (centres undefined): the “activity change, negative = inhibition” value was -17.1%.
For the compound `CCn1c(/C=C/c2cc(Br)ccc2O)nc2ccccc2c1=O`, the Potency is 4.22 µM (active).
In the case of `CCNc1nc2c(c(=O)n(C)c(=O)n2C)n1Cc1ccc(F)cc1`, the “activity change, negative = inhibition” value was -8.15%.
The same measure, in the same setting: next, `O=C1NCc2ccccc2CC12CCN(Cc1ccccc1F)CC2`: 9.53%.
For `O=C(CCS(=O)(=O)c1cc(Br)cc2c1N(C(=O)C1CC1)CC2)N1CCN(c2cccc(Cl)c2)CC1`, the Potency was 13.3 µM (active).
As for `COc1cc(C#Cc2c(-c3cncn3C)n(C)c3ccc(-c4ccc5[nH]ccc5c4)cc23)cc(OC)c1`, the Potency is 2.37 µM (active).
With `O=C(Cn1c(-c2ccccc2)noc1=O)NCc1ccccc1`, the “activity change, negative = inhibition” value was 8.85%.
Still for that read-out and setting: in the case of `CCC(Sc1nc2c(c(=O)n1CC)SC(C)C2)C(=O)OC` (centres undefined) it was 22.8%.
As to `CCCOC(=O)c1c(NC(=O)C(C)Sc2nc(-c3ccccc3)cc(C(F)(F)F)n2)sc(C(=O)N(C)C)c1C` (centres undefined), the Potency was 1.68 µM (active).
On the same count and under the same terms, in the case of `C#Cc1ccc(C(=O)Nc2ccc(N3CCC(C)CC3)c(C(N)=O)c2)cc1` it was 6.68 µM (active).
Regarding `Cc1cc(Nc2cccc(F)c2)nc(NCc2ccccc2)n1`, the Potency is 8.41 µM (active).
On the same count and under the same terms, next, `CCOC(=O)c1c[nH]c2c(C)cc(C)cc2c1=O`: 4.22 µM (active).
Consider `CCOC(=O)c1cccc(NC(=O)N2CC[C@@H](CC(=O)N[C@@H](CO)CC(C)C)[C@@H](CC)C2)c1`, for which the “activity change, negative = inhibition” value was -15.6%.
On the same count and under the same terms, in the case of `CCOc1ccc(S(=O)(=O)Nc2ccc3oc4c(c3c2)CC(C)CC4)cc1` (centres undefined) it was 27.2%.
As to `Cc1nc(N2CCC(C)CC2)c2c(C)c(C(=O)Nc3ccc(C(F)(F)F)cc3)sc2n1`, the Potency was 7.5 µM (active).
For `CCCN(CCC)CCNC(=O)c1cc2c(-c3ccc(Cl)cc3)nn(C)c2s1`, the Potency is 0.596 µM (active).
Take `Cc1ccc(Cl)cc1NC(=O)c1nnn(Cc2ccccc2)c1N`: the “activity change, negative = inhibition” value was 15%.
Turning to `COc1ccccc1CN1CCC(CNC(=O)c2cnn(-c3cccc(Cl)c3)c2C2CCN(C(=O)OC(C)(C)C)CC2)CC1`, the Potency was 7.5 µM (active).
As for `COC(=O)c1cc(O)cc(OC)c1Oc1cc(C)cc(O)c1C(=O)O`, the Potency was 4.22 µM (active).
As to `CC(C)CNC(=O)CN1CN(c2ccccc2)C2(CCN(C(=O)NC3CCCCC3)CC2)C1=O`, the Potency is 15 µM (active).
Turning to `O=C1COCC2(CN(Cc3ccsc3)C2)CN1Cc1cccc(OC(F)(F)F)c1`, the Potency was 17.2 µM (active).
`Cn1cnc(S(=O)(=O)N2CCCC(Cc3noc(-c4cccnc4)n3)C2)c1` (centres undefined): the “activity change, negative = inhibition” value was 19.2%.
As to `Cc1oc2ccc(O)c(CN(C)Cc3ccccc3)c2c1C(=O)Nc1ccccc1`, the Potency was 2.37 µM (active).
On to `Cc1ccc(C(=O)N/N=C/c2ccc([N+](=O)[O-])s2)cc1`, for which the Potency is 5.96 µM (active).
`CCCC(=O)Nc1sc2c(c1C(=O)Nc1ccccn1)CCCC2`: the “activity change, negative = inhibition” value is 5.63%.
Regarding `Cc1ccc(-n2cc(CNCCc3ncc(C)[nH]3)c(-c3ccc(F)cc3)n2)cc1`, the Potency was 15 µM (active).
Still for that read-out and setting: next, `CCn1ccc2ccc(CN3CCCC(O)(CN4CCCC4)C3)cc21` (centres undefined): 7.5 µM (active); `CCC(O)(CC)C(=O)NN(C(=O)Nc1csc2c1CCCC2)c1ccccc1`: 2.99 µM (active).
With `COc1ccc(CCn2c(=N)c(C(=O)NC3CCCC3)cc3c(=O)n4cccc(C)c4nc32)cc1`, the Potency is 0.75 µM (active).
As to `Cc1nccn1CC(=O)N1C[C@@H](COCC2CC2)[C@H](c2ccncc2)C1`, the “activity change, negative = inhibition” value was 34.9%.
As to `COc1ccc(-n2nc(C)c([C@@H]3C=C[C@@H](NCc4ccc(N(C)C)cc4)C3)c2C)cc1`, the Potency is 4.33 µM (active).
With `CCOC(=O)C1CCN(C(=O)Cn2cnc3sc(C)c(S(=O)(=O)N4CCOCC4)c3c2=O)CC1`, the “activity change, negative = inhibition” value is 54.6%.
Take `CCCCCNC(=O)C1CCC(Cn2c(=O)c3sccc3n(CC(=O)N3CCCC3)c2=O)CC1` (centres undefined): the “activity change, negative = inhibition” value was 7.01%.
Same read-out and setting: in the case of `COc1ccccc1-n1c(SCC(=O)NC(C)(C)C)nc(O)cc1=O` it was 12.2%.
In the case of `C=CCO[C@@H]1CCN2C(=O)c3cc(-c4cc(Cl)ccc4OC)ccc3NC(=O)[C@H]12`, the “activity change, negative = inhibition” value is -16.7% [at 43.1 µM].
Take `O=C(Nc1cc(C(F)(F)F)cc(C(F)(F)F)c1)Nc1cnn(-c2ccc([N+](=O)[O-])cc2)c1C(F)(F)F`: the Potency was 6.68 µM (active).
For the compound `C[C@]1(CO)[C@H]2Cc3sc(NC(=O)c4cccc(F)c4)nc3[C@@H](CC(=O)N3CCOCC3)[C@]2(C)CC[C@H]1O`, the Potency is 8.41 µM (active).
Still for that read-out and setting: next, `O=C(Nc1ccc(Cl)cc1)N1CCC2(CC1)CCN(Cc1cccs1)c1ccccc1O2`: 8.41 µM (active).
For `O=C1NC(=O)/C(=C\c2ccc(N3CCOCC3)o2)N1`, the Potency is 9.44 µM (active).
In the case of `COc1ccc(C(=O)N2CCC3(CC2)CC(C(C)C)=NO3)cc1`, the “activity change, negative = inhibition” value was 31.2% [at 43.1 µM].
On to `Cc1c(Cl)cccc1NC(=O)CCCn1nc(C)c2sc3ccccc3c2c1=O`, for which the “activity change, negative = inhibition” value is 12%.
Regarding `C=C(C)COc1ccc(-c2ncnc(C(F)(F)F)c2-c2ccc(OC)cc2)c(O)c1`, the Potency was 2.99 µM (active).
As to `CC(C)c1ccccc1OCC(O)CN(CC(O)COc1cccc2ccccc12)C(C)C` (centres undefined), the Potency was 2.37 µM (active).
`Cc1cc(=O)n2[nH]c(NC(=O)c3cccc(Cl)c3)nc2n1`: the “activity change, negative = inhibition” value was -24%.
For `Cc1ccc(S(=O)(=O)N(C)CC2CCOCC2)c(C)c1`, the “activity change, negative = inhibition” value was 48.2%.
For `CCN1c2cc(C(=O)Nc3cccc(Cl)c3)ccc2C(=O)N2CCCCC21` (centres undefined), the “activity change, negative = inhibition” value is 8.46%.
The same measure, in the same setting: next, `CCOC(=O)CCn1nc(-c2ccc(C)cc2)c2ccccc2c1=O`: -3.49%.
As for `Cc1ccccc1NC(=O)c1cc(C(=O)c2cc(Cl)ccc2O)cn(-c2ccccc2C)c1=O`, the Potency was 0.376 µM (active).

Values taken from PubChem BioAssay AID1347416 (National Center for Advancing Translational Sciences (NCATS), 2020).
